# Source: PubChem BioAssay AID368 (University of Pittsburgh Molecular Library Screening Center, 2006)
# Screen size: about 65,000 compounds; about 85 (0.1%) were called active. This excerpt belongs to a sample that is enriched for actives. Values without a mark were called inactive. Cut-off read from the data, not from the text of the source: active = inhibition above about 50%; inactive = the rest.
# Target: M-phase inducer phosphatase 2 (Homo sapiens) (UniProt P30305)
# Test: human Cdc25B tyrosine phosphatase blockers – biochemical, OMFP fluorescence, catalytic domain, primary screen (AID 368)
# Conditions: recombinant Cdc25B, OMFP fluorescence Ex485/Em525; hits give high values;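 compounds tested at 10 µM final in the well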
# M-phase inducer phosphatase 2 (Homo sapiens), sequence (P30305 whole entry, looked up, the tested form may be a part): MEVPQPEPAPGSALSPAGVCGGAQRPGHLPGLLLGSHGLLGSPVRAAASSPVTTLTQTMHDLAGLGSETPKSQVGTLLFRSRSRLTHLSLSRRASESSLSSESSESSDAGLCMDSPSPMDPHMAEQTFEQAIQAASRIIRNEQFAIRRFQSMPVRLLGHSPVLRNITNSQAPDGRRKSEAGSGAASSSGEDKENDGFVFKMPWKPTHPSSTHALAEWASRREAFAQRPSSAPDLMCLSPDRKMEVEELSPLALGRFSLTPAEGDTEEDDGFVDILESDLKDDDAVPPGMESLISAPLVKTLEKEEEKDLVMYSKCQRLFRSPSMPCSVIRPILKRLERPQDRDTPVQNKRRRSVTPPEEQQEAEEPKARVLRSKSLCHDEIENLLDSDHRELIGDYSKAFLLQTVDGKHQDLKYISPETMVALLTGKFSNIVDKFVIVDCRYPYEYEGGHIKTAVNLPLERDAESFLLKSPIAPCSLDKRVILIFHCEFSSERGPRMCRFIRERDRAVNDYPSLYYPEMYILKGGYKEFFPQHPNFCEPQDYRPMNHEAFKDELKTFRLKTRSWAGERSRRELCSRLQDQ
row,Structure (SMILES),inhibition
1,COc1ccc(S(=O)(=O)N(C)CC(=O)Nc2ccc3c(c2)OCCO3)cc1OC,-5.79%
2,Cc1ccsc1C(C(=O)NC1CCCCC1)N(C(=O)Cc1cccs1)C1CC1 (stereo unspecified),4.04%
3,COCCNC(=O)C(c1ccc(C)o1)N(Cc1cccs1)C(=O)c1snc(C(N)=O)c1N (stereo unspecified),-5.11%
4,NS(=O)(=O)c1ccc(NS(=O)(=O)/C=C/c2ccccc2)cc1,4.88%
5,CC1Cc2ccccc2N1C(=O)Cn1cnc2ccccc2c1=O (stereo unspecified),-1.71%
6,Cc1noc(C)c1C(=O)NC(C)c1ccc2c(c1)OCO2 (stereo unspecified),-2.76%
7,CC(=O)OCc1cc2cc(C)ccc2[nH]c1=O,8.17%
8,O=C(Nc1nc2cc3c(cc2s1)OCCO3)c1cccc(S(=O)(=O)N2CCOCC2)c1,-3.84%
9,CCCOc1ccc(CN(CCO)CCO)cc1C(=O)OC,1.99%
10,CCn1ncc(C2=NOC(C(=O)N3CCN(c4ccccc4)CC3)C2)c1C (stereo unspecified),-17.4%
11,Cc1cc(C)cc(NC(=O)N2CCC(NC(=O)c3ccc(F)cc3)CC2)c1,5.11%
12,CCc1c(C)n([O-])c2c([n+]1=O)CCCCC2,-6.36%
13,CC(C)Cc1cc(C(=O)NCCc2ccccc2)no1,-7.12%
14,Cc1csc(NC(=O)NC2(C(F)(F)F)Oc3ccccc3O2)n1,-7.31%
15,COc1ccc(OC)c(C2N(c3ccccn3)C(=O)C3CCCN32)c1 (stereo unspecified),6.93%
16,Fc1ccccc1CCNc1nnnn1-c1ccccc1,0.973%
17,NC(=O)C1CC=CCC1C(=O)OCC(Cl)=C(Cl)Cl (stereo unspecified),-7.55%
18,CCOC(=O)c1c(C)nc(-c2ccccc2)nc1NC(=O)C(C)C,-5.5%
19,COc1ccc(N2C(=O)CN=C2Nc2cccc(C)c2C)cc1OC,-17.1%
20,O=c1cc(CSc2ccc(Cl)cc2)nc(N2CCOCC2)[nH]1,7.35%
21,O=C(Nc1ccc(F)cc1)c1cccnc1N1CCOCC1,0.374%
22,Cc1ccc(-c2csc3nnc(SCC(=O)NCc4ccco4)n23)cc1,-17.7%
23,COc1ccc(C(=O)N2CCC(C(=O)Nc3cccc(C)c3)CC2)cc1OC,-5.03%
24,CC(C)c1ccc(N2CC(C(=O)Nc3nccs3)CC2=O)cc1 (stereo unspecified),3.74%

row,Structure (SMILES),inhibition
1,c1ccc(CSc2nnc(-c3ccco3)c(-c3ccco3)n2)cc1,50.3% (active)
2,CCC1SC2=NCCN2C1(O)c1ccc(Cl)cc1 (stereo unspecified),1.15%
3,O=S(=O)(c1cccc(-c2nnc(SC(F)F)n2-c2ccccc2)c1)N1CCCCC1,10.3%
4,Cc1ccc(C)c(N(CC(=O)NCc2ccco2)C(=O)CCC(=O)Nc2ccccn2)c1,0.139%
5,O=C(Nc1ccc2c(c1)nc1n2CCCCC1)c1cc(S(=O)(=O)N2CCOCC2)ccc1Cl,7.55%
6,O=C1CCCc2c1[nH]c1ccc(Br)cc21,5.28%
7,Cc1ccc(S(=O)(=O)N2CCC(C(=O)OCC(=O)N3CC(=O)Nc4ccccc43)CC2)cc1,-6.66%
8,Cc1occc1C(=O)Nc1cccc(Cn2cccn2)c1,-8.98%
9,Cc1ncc(CC(=O)n2cc(C(=O)c3cc(Cl)ccc3O)cn2)s1,-7.5%
10,CCCc1nc(N)nc2c1C(=O)CC(C)(C)C2,-1.09%
11,O/N=C(\c1ccc2c(c1)OCCO2)C1CCCCC1,-1.56%
12,COc1cc(-c2noc(C3CCCN(S(=O)(=O)c4cccc(Cl)c4)C3)n2)cc(OC)c1OC (stereo unspecified),3.35%
13,COc1ccc(C)cc1NC(=O)c1[nH]c(C)c(C(C)=O)c1C,-7.67%
14,COC(=O)c1c(NC(=O)c2cccs2)sc2c1CCCC2,-11.6%
15,O=C(O)c1cscn1,5.38%
16,CCOc1ccccc1N(CC(=O)NC1CCCCC1)C(=O)CCCC(=O)Nc1ccccn1,-10.5%
17,O=C(Nc1cccc(C(=O)N2CCCC2)c1)c1ccccc1,-4.63%
18,Cc1ccc2c(CSc3nncs3)cc(=O)oc2c1,-6.44%
19,CC(=O)c1cc2c(cc1N)OCO2,5.42%
20,CCOC(=O)C1CCCN(C(=O)C2CCN(c3nnc(-n4cccc4)s3)CC2)C1 (stereo unspecified),6.02%
21,CN1C(=O)c2ccc(NC(=O)c3c(F)c(F)c(F)c(F)c3F)cc2C1=O,2.43%
22,O=C(CN1C(=O)C2C3C=CC(C3)C2C1=O)NCCc1ccccc1Cl (stereo unspecified),-3.46%
23,COc1cccc(N(CC(=O)Nc2cccc(F)c2)S(C)(=O)=O)c1,-4.86%
24,CCOC(=O)N1CCN(CC(=O)c2c(C)[nH]c3ccccc23)CC1,60% (active)

row,Structure (SMILES),inhibition
1,COc1ccc(Cl)cc1NC(=O)c1oc(C)nc1C,-1.12%
2,Fc1ccccc1C(c1nnnn1Cc1ccc2c(c1)OCO2)N1CCN(Cc2ccccc2)CC1 (stereo unspecified),-4.84%
3,CCOc1ccc(CCNC(=O)C(CC)n2nc(C)n3c(cc4sccc43)c2=O)cc1OCC (stereo unspecified),-12.3%
4,O=C(CCCn1c(=O)oc2ccccc21)Nc1cccnc1,-11.7%
5,O=C1c2ccccc2C(=O)N1CCc1nn[nH]n1,2.01%
6,COc1ccccc1NC(=O)CSc1nnc(Cn2nnc(-c3ccccc3)n2)n1-c1ccccc1,-10.9%
7,CC1(C)CC(O)C(CCC(O)c2ccccc2)C(C)(C)N1 (stereo unspecified),-23.8%
8,CCOC(=O)N1CCN(C(=O)CSc2ccc(Cl)cc2)CC1,3.41%
9,CCCC(=O)Nc1ccc(C(=O)NCCCn2ccnc2)cc1,2.06%
10,CCOC(=O)c1sc2nc(CSCC(=O)OCc3ccc(C(=O)OC)o3)[nH]c(=O)c2c1C,-1.69%
11,O=C(O)C1CC=C(Cl)CC1C(=O)NCc1ccccc1 (stereo unspecified),-4.83%
12,CCN(CCCCOC(=O)c1ccc(OC)c(OC)c1)C(C)Cc1ccc(OC)cc1 (stereo unspecified),-19.9%
13,CC1CCCC(C)N1C(=O)CN1CCN(c2nc(-c3ccc(F)cc3)cs2)CC1 (stereo unspecified),-8.69%
14,Cc1cc(=O)oc(C)c1C(=O)NC1CC(C)(C)NC(C)(C)C1,-30.7%
15,O=C(C1CCN(c2nnc(-n3cccc3)s2)CC1)N1CCc2ccccc2C1,-4.75%
16,COCCNC(=O)CN(C(=O)CCC(=O)Nc1cc(C)on1)c1ccc(C)cc1C,11.4%
17,COc1cc2cc(CN(CCN3CCCC3)C(=O)Nc3ccccc3Cl)c(=O)[nH]c2cc1OC,-1.08%
18,c1ccc2c(NCC3CCCO3)nc(-c3ccncc3)nc2c1 (stereo unspecified),1.5%
19,Fc1cc(F)c2nc(N3CCOCC3)sc2c1,0.504%
20,Cc1ccc(C(c2nnnn2CS(=O)(=O)c2ccc(C)cc2)N2CCC(C(N)=O)CC2)cc1 (stereo unspecified),-6.28%
21,CC(Nc1nc(N2CCCC2)nc2ccccc12)c1ccccc1 (stereo unspecified),-6.08%
22,Cc1ccc(CNC(=O)CN2CCN(Cc3ccc(Cl)cc3)C2=O)cc1,1.98%
23,C=CCNc1nnc(SCC(=O)N2CCCCC2)c2ccccc12,-10.6%
24,CCN1C(=O)C(C(=O)NC(C)c2ccccc2)C2CC1(C)Oc1ccccc12 (stereo unspecified),-6.65%

row,Structure (SMILES),inhibition
1,O=C(CN1C(=O)C2C3C=CC(C3)C2C1=O)NCC1COc2ccccc2O1 (stereo unspecified),-2.93%
2,c1ccc(CSc2nnc(-c3ccco3)n2Cc2ccccc2)cc1,-11.9%
3,O=C(c1ccccc1)c1ccc2nc(N3CCCCC3)c3nncn3c2c1,-11.8%
4,COc1ccc(C(=O)NCc2cn3ccccc3n2)cc1,8.6%
5,Clc1ccccc1CSc1nnc(-c2ccco2)c(-c2ccco2)n1,-25.9%
6,O=C1NC(Nc2nc3ccccc3s2)(C(F)(F)F)C(=O)N1C1CCCCC1 (stereo unspecified),-0.883%
7,COCCNC(=O)CSc1nc2c(n1-c1ccccc1)CCCC2,-0.327%
8,Cc1ccnc(N2CCCC(C(=O)Nc3cc(F)ccc3C)C2)n1 (stereo unspecified),12.7%
9,O=C(Cc1ccccc1)n1nc(-c2ccccc2)nc1NCc1ccco1,-11.6%
10,COc1cc(-c2nc(S(=O)(=O)c3ccc(Cl)cc3)c(N(C)C)o2)cc(OC)c1OC,-3.74%
11,C=CCn1c(=N)n(CC(O)COc2ccc(OC)cc2)c2ccccc21 (stereo unspecified),0.106%
12,CC(=O)Nc1ccc(S(=O)(=O)NCCc2ccccc2)cc1,-7.41%
13,CC1CN(c2cc(=O)n(Cc3ccc(F)cc3)c(=O)[nH]2)CC(C)O1 (stereo unspecified),-7.48%
14,O=S(=O)(/C=C/c1ccccc1)NCCc1ccccn1,102% (active)
15,CC(NC(=O)Nc1ccccc1)c1ccccc1 (stereo unspecified),-11.4%
16,CCOC(=O)C1=C(C)NC(C)=C(C(=O)OCC)C1C1=COCCO1,1.59%
17,CNC(=O)c1nnn(-c2ccccc2)c1C(=O)NC,0.211%
18,CCOc1ccc(C(=O)Nc2cc(OC)ccc2OC)cc1,-1.04%
19,CCOC(=O)c1[nH]c2c(c1C)C(=O)CC(c1ccc(N(C)C)cc1)C2 (stereo unspecified),-8.71%
20,CCc1c(C)nc2cc(-c3cccs3)[nH]n2c1=O,-13.1%
21,N#Cc1ccc(COC(=O)Cn2nnc(-c3ccccc3)n2)cc1,-19.8%
22,CCCc1cc(=O)oc2c(C)c(O)c(CN3CCCCC3)cc12,-7.47%
23,Cc1nnc(SCC(=O)NCCOc2ccc(Cl)cc2)n1-c1ccccc1,-10.1%
24,O=S(=O)(c1ccc2ccccc2c1)N1CCN(S(=O)(=O)N2CCOCC2)CC1,-4.37%
